Shown are actives, neighbours in structure and some others; about 0.57% of the full set was active somewhere.
MKP-1 inh – human dual specificity phosphatase 1 inhibition | recombinant MKP-1, OMFP hydrolysis fluorescence | inhibition, %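 (compounds tested at a single concentration somewhere between 10 and 100 µM)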 | 65,000 compounds, 0.15% hits;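 active = inhibition above about 50%, limit read from the data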
Target sequence (P28562 whole entry, looked up): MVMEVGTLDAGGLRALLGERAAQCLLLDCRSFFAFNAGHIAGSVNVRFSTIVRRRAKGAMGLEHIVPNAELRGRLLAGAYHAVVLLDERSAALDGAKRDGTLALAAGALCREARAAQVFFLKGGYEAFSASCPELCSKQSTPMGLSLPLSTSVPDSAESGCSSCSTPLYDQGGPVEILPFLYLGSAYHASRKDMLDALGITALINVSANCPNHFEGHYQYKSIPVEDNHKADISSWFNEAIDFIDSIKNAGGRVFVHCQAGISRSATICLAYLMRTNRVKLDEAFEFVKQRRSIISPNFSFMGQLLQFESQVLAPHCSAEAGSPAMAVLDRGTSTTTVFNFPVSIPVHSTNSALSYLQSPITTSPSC
CatB inh – inhibitors of human cathepsin B; 63,000 compounds, 0.1% hits; AID 453; purified cathepsin B, fluorogenic substrate, fluorescence; inhibition, %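 (tested at 10 µM)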; P07858; in the data active = inhibition above about 21%
CatL inh – blocks human cathepsin L protease activity; purified cathepsin L, fluorogenic substrate, fluorescence; inhibition, %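 (tested at 10 µM)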; 58,000 compounds, 0.17% hits; in the data active = inhibition above about 45%
CatS block – human cathepsin S inhibition; inhibition, %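 (tested at 5 µM per compound within 10-compound mixtures)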; 62,000 compounds, 0.06% hits; recombinant cathepsin S, AMC dipeptide fluorescence, pooled mixtures; AID 501; P25774; in the data active = inhibition above about 32%, passing the limit was not always enough
CatB mixtures – human cathepsin B inhibition by mixtures; P07858; Purified cathepsin B, AMC dipeptide fluorescence, compound mixtures; inhibition, %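 (ten-compound pools at 5 µM per compound and 50 µM total)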; 62,000 compounds, 0.06% hits; in the data active = inhibition above about 22%, passing the limit was not always enough
Cdc25B block – inhibitors of human Cdc25B phosphatase; AID 368; inhibition, %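 (compounds tested at 10 µM final in the well)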; 65,000 compounds, 0.1% hits; recombinant Cdc25B, OMFP fluorescence Ex485/Em525; P30305; in the data active = inhibition above about 50%
Each line names hits and unclear results; the compound was inactive in the other large screens.

COc1ccc2nc(/N=C\N(C)C)sc2c1	CatB inh 40.7
COc1ccc(S(=O)(=O)n2nc(OC(=O)c3ccc(C)cc3)cc2N)cc1	CatB inh 48.7, CatB mixtures 31.7
Cc1nc2ccc(S(=O)(=O)NC(C(=O)NCc3ccco3)C(C)C)cc2s1 (stereo unspecified)	Cdc25B block 60.4 (no result: CatL inh)
COc1ccc(OC)c(NC(=O)CSc2nnc(Cc3cccn3C)n2CCc2ccccc2)c1	MKP-1 inh 65
N#Cc1ccsc1NC(=O)c1cnccn1	CatB inh 65.5
CC(C)(C)C(=O)Oc1cc(N)n(S(=O)(=O)c2ccccc2)n1	none
CN1CCN(CCCNC(=O)c2ccc(CSCc3cccc(Cl)c3)o2)CC1	none
CCN(C(=O)COc1cc(=O)n(C)c2ccccc12)c1cccc(Cl)c1	CatB inh 57.1
O=C(CN1C(=O)COc2ccccc21)Nc1ccc2c(c1)OCCO2	none
COc1ccc(S(=O)(=O)n2nc(OC(=O)c3ccccc3)cc2N)cc1	CatB inh 39.1, CatB mixtures 29.1
CN(C1CCCCC1)S(=O)(=O)c1ccc(Cl)c(C(=O)O)c1	CatL inh 48
CN(CCCC(=O)Nc1ccncc1)S(=O)(=O)c1ccc(Cl)cc1	none
CC(C)NC(=O)C1CCN(C(=O)c2cc3sccc3n2Cc2ccc(F)cc2)CC1	none
COc1cccc(C2/C(=C(\O)c3c(C)nc4c(C)cccn34)C(=O)C(=O)N2CCCN(C)C)c1OC (stereo unspecified)	none
O=C(NCCCN1CCCCCC1)c1ccc(CS(=O)(=O)Cc2ccccc2F)o1	CatL inh 60
COc1ccc(S(=O)(=O)n2nc(OC(=O)c3cccs3)cc2N)cc1	CatB inh 76.0, CatB mixtures 68.4
Cc1nc2ccc(NC(=O)NCc3ccco3)cc2s1	none
O=C(NC1CC1)c1c[nH]c2ccc(S(=O)(=O)Nc3cccc(C(F)(F)F)c3)cc2c1=O	MKP-1 inh 52
CCc1nnc(NC(=O)CSc2nnc3c4ccccc4n(C)c3n2)s1	none
Nc1nonc1C(=O)NCCNCc1cc(Br)ccc1OCc1ccccc1F	none
COc1ccc(N2CCN(CC(=O)Nc3cc(C)on3)CC2)cc1	none
Cn1c(C(=O)NCCN2CCc3ccccc3C2)cc2c(=O)n(C)c3ccccc3c21	CatS block 74
COc1ccccc1OCC(=O)Nc1oc(-c2ccccc2)c(-c2ccccc2)c1C#N	CatB inh 55 (no result: CatL inh)
COC(=O)c1cc(NC2c3ncccc3C(=O)N2Cc2ccccc2)cc(C(=O)OC)c1 (stereo unspecified)	none
COCCNC(=O)c1cnn2c(C(F)(F)F)cc(-c3ccc4c(c3)OCO4)nc12	none
Nc1nonc1C(=O)NCCNCc1ccccc1OCc1ccccc1F	CatB inh 23.1
CC1CCN(C(=O)C2CCN(C(=O)c3cc4sccc4n3Cc3ccc(F)cc3)CC2)CC1	CatL inh 54.0
O=C(NCCCN1CCc2ccccc2C1)C1CCN(c2nnc(-n3cccc3)s2)CC1	CatL inh 78.0
COc1ccc(N2CCN(CCCNC(=O)C3CCCN(S(=O)(=O)c4cnc[nH]4)C3)CC2)cc1 (stereo unspecified)	none
CSC1=C(C#N)C2(CCCC2)C(C#N)=C(N)N1	none
O=C(CCn1c(=O)[nH]c2ccccc2c1=O)Nc1ccccc1	Cdc25B block 102
CCOC(=O)C(C(=O)OCC)N(C#N)c1nc(SC)nc(N(C)C)n1	CatB inh 26.8, CatL inh 78.4 (no result: CatS block, CatB mixtures)
CC(C)CCNC(=O)C1CCN(c2nc3ccccc3o2)CC1	Cdc25B block 71
Cc1nc2c(C)cccn2c1/C(O)=C1\C(=O)C(=O)N(CCN(C)C)C1c1ccncc1 (stereo unspecified)	Cdc25B block 56
CCCC(=O)NCCCCNC(=O)CCC	none
CC(=O)Nc1nc2n(n1)C(c1ccc(F)cc1)C=C(c1ccccc1)N2 (stereo unspecified)	CatL inh 49
Cc1scc(C(=O)NCc2ccco2)c1-c1ccccc1	none
